The values that follow come from paper PMC7862700, “An all-to-all approach to the identification of sequence-specific readers for epigenetic DNA modifications on cytosine”.

What all share (assay): DAPPL (digital affinity profiling via proximity ligation, sequencing); 10 mM Tris-HCl pH 7.5, 50 mM NaCl, 1 mM DTT, 4% glycerol, room temperature, 30 min; GST-TFs on glutathione beads, 16-mer random dsDNA library, 0.1% formaldehyde crosslink after washing; high values mean tight binding
One test concerns the target T1, FLI1 (Homo sapiens, UniProt Q01543 1-452).
T1 sequence: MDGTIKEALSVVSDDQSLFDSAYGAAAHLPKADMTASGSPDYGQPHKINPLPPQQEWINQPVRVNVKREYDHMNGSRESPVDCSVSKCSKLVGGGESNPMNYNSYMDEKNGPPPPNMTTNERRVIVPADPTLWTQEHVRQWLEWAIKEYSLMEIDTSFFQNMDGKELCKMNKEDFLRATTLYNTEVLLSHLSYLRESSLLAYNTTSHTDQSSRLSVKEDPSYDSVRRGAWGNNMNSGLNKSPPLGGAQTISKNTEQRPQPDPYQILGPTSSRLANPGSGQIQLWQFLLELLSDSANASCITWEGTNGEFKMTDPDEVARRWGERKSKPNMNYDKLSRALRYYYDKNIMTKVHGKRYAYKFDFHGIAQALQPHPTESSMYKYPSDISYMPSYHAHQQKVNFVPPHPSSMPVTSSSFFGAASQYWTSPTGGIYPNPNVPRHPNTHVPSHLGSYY
The following applies: protein: recombinant; tags: N-terminal GST; dsDNA, one strand shown. In short, it runs like this:
(§1)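 Binding signal is each hexamer's read frequency for a factor divided by its frequency in the tag-only sample. The factors were GST-fused human transcription factors from yeast, captured on glutathione beads, DNA-barcoded and pooled with that sample. Pools were incubated with 200 nmole of a random double-stranded 16-mer DNA library in Tris/NaCl/DTT/glycerol buffer at room temperature for 30 min, then washed, crosslinked with 0.1% formaldehyde, proximity-ligated with BsaI/T4 ligase (1 h, 37 °C), PCR-amplified and sequenced on an Illumina NextSeq500.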

For another test, the target named is T2, ELK1 (Homo sapiens, UniProt P19419 1-428).
T2 sequence: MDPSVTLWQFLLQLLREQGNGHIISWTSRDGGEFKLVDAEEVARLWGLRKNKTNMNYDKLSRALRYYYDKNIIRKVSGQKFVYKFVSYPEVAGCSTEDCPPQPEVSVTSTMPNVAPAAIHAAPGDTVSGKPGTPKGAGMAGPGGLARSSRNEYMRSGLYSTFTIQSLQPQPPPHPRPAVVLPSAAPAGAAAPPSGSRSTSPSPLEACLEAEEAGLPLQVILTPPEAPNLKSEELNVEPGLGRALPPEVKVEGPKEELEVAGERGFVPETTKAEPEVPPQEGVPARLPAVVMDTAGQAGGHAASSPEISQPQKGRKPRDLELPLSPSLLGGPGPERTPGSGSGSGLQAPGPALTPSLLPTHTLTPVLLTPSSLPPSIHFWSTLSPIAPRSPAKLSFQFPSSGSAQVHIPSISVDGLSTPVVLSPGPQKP
The following applies: protein: recombinant; tags: N-terminal GST; dsDNA, one strand shown. Put shortly: as §1

A further test deals with T3, GABPA (Homo sapiens, UniProt Q06546 1-454).
T3 sequence: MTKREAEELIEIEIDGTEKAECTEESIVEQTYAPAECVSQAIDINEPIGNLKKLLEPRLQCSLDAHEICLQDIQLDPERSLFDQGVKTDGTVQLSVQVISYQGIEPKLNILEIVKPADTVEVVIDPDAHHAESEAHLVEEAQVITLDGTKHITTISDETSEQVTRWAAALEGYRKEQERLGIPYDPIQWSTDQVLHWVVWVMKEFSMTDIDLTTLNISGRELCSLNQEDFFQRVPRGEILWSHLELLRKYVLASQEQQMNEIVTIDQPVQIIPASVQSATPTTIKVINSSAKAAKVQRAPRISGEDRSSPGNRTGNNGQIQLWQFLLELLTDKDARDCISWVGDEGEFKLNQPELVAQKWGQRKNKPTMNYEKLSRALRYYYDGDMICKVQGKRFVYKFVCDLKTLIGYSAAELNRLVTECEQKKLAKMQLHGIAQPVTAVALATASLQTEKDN
The conditions noted are these: protein: recombinant; tags: N-terminal GST; dsDNA, one strand shown. Put shortly:
as §1

The next test addresses T4, ERG (Homo sapiens, UniProt P11308 1-479).
T4 sequence: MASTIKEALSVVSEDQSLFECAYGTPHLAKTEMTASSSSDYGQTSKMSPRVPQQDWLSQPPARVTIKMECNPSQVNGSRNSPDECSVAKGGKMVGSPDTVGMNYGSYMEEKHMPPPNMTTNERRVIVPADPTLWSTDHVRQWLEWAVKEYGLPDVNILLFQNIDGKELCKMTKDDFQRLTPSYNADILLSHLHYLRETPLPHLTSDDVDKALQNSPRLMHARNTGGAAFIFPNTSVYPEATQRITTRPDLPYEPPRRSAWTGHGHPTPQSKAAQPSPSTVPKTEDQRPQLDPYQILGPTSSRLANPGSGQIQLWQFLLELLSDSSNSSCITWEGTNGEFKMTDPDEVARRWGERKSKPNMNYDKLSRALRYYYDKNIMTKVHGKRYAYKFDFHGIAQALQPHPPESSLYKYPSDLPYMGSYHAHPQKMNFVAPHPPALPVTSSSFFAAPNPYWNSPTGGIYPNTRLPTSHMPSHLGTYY
The following applies: protein: recombinant; tags: N-terminal GST; dsDNA, one strand shown. In short, it runs like this: as §1

The target in another test is ELF1 (Homo sapiens, UniProt P32519 1-619). The conditions noted are these: protein: recombinant; tags: N-terminal GST; dsDNA, one strand shown. In short, it runs like this: as §1
Chain of ELF1 (P32519 whole entry): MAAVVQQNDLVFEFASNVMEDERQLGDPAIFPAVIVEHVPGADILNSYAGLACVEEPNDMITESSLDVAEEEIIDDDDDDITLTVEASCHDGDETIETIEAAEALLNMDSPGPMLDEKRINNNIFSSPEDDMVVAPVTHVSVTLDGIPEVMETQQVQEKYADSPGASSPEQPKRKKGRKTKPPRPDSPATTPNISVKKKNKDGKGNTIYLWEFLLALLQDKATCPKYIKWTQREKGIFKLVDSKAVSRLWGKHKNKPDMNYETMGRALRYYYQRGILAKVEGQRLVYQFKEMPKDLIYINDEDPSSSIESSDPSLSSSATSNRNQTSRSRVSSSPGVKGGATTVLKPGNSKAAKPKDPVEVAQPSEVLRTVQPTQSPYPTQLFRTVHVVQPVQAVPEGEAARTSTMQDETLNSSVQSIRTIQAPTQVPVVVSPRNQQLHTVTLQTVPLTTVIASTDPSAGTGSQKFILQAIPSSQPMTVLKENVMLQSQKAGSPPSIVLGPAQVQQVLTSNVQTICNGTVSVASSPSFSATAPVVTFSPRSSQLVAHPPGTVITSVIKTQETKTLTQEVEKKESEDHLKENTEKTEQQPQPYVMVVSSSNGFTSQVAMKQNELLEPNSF
The next test addresses T5, EHF (Homo sapiens, UniProt Q9NZC4 1-300).
T5 sequence: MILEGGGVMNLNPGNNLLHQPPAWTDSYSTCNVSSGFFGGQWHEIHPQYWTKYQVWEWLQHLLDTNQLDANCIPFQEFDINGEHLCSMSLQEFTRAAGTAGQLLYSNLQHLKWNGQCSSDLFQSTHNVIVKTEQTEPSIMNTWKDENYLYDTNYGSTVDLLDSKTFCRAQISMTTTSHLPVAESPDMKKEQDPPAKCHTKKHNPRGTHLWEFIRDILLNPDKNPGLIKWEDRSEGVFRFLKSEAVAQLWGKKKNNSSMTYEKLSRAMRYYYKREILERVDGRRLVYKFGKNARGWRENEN
The conditions noted are these: protein: recombinant; tags: N-terminal GST; dsDNA, one strand shown. Put shortly: as §1

For another test, the target named is SPI1 (Homo sapiens, UniProt P17947 1-270). The conditions noted are these: protein: recombinant; tags: N-terminal GST; dsDNA, one strand shown. In short, it runs like this:
as §1

The target of a further test is SPIB (Homo sapiens, UniProt Q01892 1-262). The following applies: protein: recombinant; tags: N-terminal GST; dsDNA, one strand shown. In short, it runs like this: as §1
Chain of SPIB (Q01892 whole entry): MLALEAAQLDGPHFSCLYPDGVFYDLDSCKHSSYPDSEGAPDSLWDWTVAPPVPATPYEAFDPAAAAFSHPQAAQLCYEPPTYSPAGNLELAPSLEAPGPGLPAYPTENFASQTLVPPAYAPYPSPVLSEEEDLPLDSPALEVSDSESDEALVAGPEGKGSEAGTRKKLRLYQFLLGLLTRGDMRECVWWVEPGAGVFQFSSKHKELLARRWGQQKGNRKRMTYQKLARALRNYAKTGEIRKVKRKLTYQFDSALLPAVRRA
The target of another test is T6, ELK3 (Homo sapiens, UniProt P41970 1-407).
T6 sequence: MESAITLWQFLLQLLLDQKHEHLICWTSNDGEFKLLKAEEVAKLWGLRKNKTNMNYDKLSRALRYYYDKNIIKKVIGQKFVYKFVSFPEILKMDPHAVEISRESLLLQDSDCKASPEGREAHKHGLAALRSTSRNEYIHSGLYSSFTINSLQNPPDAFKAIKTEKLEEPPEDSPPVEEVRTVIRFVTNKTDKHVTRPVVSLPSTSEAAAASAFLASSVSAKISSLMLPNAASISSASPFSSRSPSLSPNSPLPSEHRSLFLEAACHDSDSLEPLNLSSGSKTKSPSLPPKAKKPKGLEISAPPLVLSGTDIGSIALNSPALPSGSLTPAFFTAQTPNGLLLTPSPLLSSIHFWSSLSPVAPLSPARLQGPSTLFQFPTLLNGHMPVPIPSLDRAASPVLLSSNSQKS
The following applies: protein: recombinant; tags: N-terminal GST; dsDNA, one strand shown. In short, it runs like this:
as §1

The target of another test is T7, FEV (Homo sapiens, UniProt Q99581 1-238).
T7 sequence: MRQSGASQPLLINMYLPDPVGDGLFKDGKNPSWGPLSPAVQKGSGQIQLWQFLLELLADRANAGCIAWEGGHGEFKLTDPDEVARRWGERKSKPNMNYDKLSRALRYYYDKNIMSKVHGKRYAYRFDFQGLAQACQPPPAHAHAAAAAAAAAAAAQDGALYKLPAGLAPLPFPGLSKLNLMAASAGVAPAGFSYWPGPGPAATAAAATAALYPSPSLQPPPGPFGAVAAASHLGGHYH
The conditions noted are these: protein: recombinant; tags: N-terminal GST; dsDNA, one strand shown. Put shortly:
as §1

For another test, the target named is ETV5 (Homo sapiens, UniProt P41161 1-510). The conditions noted are these: protein: recombinant; tags: N-terminal GST; dsDNA, one strand shown. Put shortly: as §1
Chain of ETV5 (P41161 whole entry): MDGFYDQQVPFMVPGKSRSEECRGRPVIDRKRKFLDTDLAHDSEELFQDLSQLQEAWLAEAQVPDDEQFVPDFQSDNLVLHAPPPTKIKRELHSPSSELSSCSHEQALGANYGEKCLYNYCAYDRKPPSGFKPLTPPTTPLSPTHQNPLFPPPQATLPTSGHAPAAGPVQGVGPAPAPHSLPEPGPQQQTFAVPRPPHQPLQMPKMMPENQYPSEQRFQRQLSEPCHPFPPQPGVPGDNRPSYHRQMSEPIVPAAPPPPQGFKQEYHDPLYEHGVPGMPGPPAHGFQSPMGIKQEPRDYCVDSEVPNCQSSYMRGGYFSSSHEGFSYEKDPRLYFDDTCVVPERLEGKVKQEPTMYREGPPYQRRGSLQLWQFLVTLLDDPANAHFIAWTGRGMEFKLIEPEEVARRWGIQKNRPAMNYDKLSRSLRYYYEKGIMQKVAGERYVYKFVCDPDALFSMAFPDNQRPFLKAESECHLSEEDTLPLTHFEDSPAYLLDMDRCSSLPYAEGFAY
For the next test, the target named is HSF1 (Homo sapiens, UniProt Q00613 1-529). The conditions noted are these: protein: recombinant; tags: N-terminal GST; chain copies: 3; dsDNA, one strand shown. In short, it runs like this:
as §1

The next test concerns the target T8, SPIC (Homo sapiens, UniProt Q8N5J4 1-248).
T8 sequence: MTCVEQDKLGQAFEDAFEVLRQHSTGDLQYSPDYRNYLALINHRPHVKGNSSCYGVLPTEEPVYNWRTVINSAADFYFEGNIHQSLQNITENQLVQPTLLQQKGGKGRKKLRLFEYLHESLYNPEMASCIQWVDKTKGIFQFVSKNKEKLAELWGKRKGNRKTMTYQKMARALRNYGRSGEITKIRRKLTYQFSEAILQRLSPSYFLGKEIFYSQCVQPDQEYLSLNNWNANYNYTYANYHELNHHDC
The following applies: protein: recombinant; tags: N-terminal GST; dsDNA, one strand shown. In short, it runs like this:
as §1

Another test concerns the target ELF4 (Homo sapiens, UniProt Q99607 1-663). The following applies: protein: recombinant; tags: N-terminal GST; dsDNA, one strand shown. Put shortly:
as §1

A further test concerns the target T9, ELK4 (Homo sapiens, UniProt P28324-2 1-405).
T9 sequence: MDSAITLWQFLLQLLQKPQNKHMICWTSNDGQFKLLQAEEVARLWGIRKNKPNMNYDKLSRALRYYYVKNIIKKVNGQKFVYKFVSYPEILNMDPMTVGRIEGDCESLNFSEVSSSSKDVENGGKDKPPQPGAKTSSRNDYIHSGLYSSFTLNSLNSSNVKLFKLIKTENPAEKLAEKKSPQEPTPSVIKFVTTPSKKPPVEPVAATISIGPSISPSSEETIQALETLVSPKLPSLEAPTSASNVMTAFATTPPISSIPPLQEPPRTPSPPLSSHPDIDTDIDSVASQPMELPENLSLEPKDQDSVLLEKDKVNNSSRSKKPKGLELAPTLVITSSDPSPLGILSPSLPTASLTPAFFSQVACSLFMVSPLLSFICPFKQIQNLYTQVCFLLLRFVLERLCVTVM
The following applies: protein: recombinant; tags: N-terminal GST; dsDNA, one strand shown. In short, it runs like this: as §1

The next test has as its target T10, ETV2 (Homo sapiens, UniProt O00321 1-342).
T10 sequence: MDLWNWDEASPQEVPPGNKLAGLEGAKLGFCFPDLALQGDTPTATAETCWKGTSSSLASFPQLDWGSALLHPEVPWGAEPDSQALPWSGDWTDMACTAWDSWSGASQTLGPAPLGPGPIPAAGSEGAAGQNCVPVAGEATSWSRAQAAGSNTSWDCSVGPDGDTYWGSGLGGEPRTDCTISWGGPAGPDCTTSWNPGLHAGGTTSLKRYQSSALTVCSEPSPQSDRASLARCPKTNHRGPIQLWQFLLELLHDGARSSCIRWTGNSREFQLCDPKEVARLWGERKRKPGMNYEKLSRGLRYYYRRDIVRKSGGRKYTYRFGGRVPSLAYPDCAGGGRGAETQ
The conditions noted are these: protein: recombinant; tags: N-terminal GST; dsDNA, one strand shown. In short, it runs like this: as §1

The target in a further test is T11, ELF3 (Homo sapiens, UniProt P78545 1-371).
T11 sequence: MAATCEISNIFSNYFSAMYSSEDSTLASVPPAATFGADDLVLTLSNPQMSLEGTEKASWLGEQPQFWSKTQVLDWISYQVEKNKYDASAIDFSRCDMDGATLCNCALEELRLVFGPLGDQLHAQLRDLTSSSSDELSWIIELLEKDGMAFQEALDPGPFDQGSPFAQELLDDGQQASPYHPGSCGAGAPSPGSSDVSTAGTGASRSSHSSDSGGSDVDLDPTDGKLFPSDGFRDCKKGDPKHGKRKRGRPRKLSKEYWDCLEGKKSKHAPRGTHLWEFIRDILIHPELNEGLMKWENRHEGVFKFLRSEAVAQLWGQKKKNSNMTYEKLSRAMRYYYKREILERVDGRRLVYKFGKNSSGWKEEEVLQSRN
The conditions noted are these: protein: recombinant; tags: N-terminal GST; dsDNA, one strand shown. Put shortly: as §1

The target of the next test is CRX (Homo sapiens, UniProt O43186 1-299). The following applies: protein: recombinant; tags: N-terminal GST; dsDNA, one strand shown. Put shortly:
as §1

For the next test, the target named is ETV1 (Homo sapiens, UniProt P50549 1-477). The conditions noted are these: protein: recombinant; tags: N-terminal GST; dsDNA, one strand shown. In short, it runs like this: as §1
Chain of ETV1 (P50549 whole entry): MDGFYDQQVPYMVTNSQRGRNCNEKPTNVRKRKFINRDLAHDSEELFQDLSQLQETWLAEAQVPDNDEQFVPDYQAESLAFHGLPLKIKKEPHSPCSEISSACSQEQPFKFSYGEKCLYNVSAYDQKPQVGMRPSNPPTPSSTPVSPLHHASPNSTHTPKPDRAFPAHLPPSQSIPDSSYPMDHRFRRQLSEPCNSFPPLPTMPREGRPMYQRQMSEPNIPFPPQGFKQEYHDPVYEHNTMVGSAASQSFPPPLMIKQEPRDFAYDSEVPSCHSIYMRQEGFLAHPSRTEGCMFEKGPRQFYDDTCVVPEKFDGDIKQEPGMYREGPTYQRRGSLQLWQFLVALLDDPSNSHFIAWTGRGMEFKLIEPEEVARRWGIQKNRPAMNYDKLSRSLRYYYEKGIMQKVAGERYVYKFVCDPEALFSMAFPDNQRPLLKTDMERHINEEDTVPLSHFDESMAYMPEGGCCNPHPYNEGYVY

Chain of ELF4 (Q99607 whole entry): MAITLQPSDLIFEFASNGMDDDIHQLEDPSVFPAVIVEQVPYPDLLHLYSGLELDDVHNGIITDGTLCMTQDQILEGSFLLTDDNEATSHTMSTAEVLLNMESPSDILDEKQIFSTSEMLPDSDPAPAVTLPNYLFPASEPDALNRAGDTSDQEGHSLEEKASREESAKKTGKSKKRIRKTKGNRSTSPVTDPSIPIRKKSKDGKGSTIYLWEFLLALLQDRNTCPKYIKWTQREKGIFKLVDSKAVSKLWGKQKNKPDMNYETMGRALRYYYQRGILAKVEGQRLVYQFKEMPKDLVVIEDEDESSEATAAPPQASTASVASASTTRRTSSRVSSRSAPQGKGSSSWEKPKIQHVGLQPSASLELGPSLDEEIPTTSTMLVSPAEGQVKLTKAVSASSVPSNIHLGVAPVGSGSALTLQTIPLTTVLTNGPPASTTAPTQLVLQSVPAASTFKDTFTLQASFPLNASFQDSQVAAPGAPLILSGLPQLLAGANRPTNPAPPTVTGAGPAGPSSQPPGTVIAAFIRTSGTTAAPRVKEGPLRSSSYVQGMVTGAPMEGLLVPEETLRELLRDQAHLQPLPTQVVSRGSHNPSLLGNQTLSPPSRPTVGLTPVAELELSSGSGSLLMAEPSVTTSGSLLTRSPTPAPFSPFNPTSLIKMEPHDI
Chain of CRX (O43186 whole entry): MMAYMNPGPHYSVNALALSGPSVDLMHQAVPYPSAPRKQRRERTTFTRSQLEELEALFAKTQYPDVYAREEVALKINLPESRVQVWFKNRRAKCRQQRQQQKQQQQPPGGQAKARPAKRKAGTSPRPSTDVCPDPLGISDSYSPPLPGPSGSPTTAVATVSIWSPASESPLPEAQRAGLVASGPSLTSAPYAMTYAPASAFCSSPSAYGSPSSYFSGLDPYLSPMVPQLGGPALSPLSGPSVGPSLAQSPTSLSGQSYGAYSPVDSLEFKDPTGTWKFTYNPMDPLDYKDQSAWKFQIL
Chain of HSF1 (Q00613 whole entry): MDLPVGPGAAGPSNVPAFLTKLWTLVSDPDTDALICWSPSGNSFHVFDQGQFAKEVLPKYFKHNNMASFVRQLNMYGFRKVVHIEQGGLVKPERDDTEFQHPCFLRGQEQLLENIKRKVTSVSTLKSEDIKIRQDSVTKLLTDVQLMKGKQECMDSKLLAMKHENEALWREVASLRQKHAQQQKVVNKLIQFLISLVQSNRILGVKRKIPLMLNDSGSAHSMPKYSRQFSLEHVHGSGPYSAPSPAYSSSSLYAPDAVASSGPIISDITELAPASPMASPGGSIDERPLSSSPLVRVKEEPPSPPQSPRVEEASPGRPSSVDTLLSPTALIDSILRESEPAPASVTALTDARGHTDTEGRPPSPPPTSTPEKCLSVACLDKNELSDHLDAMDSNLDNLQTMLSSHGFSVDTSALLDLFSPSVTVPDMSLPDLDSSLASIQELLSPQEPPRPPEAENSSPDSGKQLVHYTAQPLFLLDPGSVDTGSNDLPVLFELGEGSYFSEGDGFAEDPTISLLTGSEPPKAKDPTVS

For the sequence TTTGTG, the binding signal with FLI1 was 1.31 fold enrichment (6-mer frequency, TF over GST control); with ELK1, 1.2 fold enrichment (6-mer frequency, TF over GST control); in the test with GABPA, 1.13 fold enrichment (6-mer frequency, TF over GST control); with ERG, 1.14 fold enrichment (6-mer frequency, TF over GST control); in the test with ELF1, 1.09 fold enrichment (6-mer frequency, TF over GST control); with EHF it was 1.15 fold enrichment (6-mer frequency, TF over GST control). In addition, the binding signal in the test with SPI1 is 1.12 fold enrichment (6-mer frequency, TF over GST control); in the test with SPIB, 1.09 fold enrichment (6-mer frequency, TF over GST control); with ELK3 it was 1.17 fold enrichment (6-mer frequency, TF over GST control); with FEV, 1.23 fold enrichment (6-mer frequency, TF over GST control); with ETV5, 1.17 fold enrichment (6-mer frequency, TF over GST control); with HSF1, 1.12 fold enrichment (6-mer frequency, TF over GST control). Also, the binding signal was 1.15 fold enrichment (6-mer frequency, TF over GST control) in the test with SPIC; 1.19 fold enrichment (6-mer frequency, TF over GST control) with ELF4; 1.38 fold enrichment (6-mer frequency, TF over GST control) in the test with ELK4; 1.25 fold enrichment (6-mer frequency, TF over GST control) with ETV2; 1.27 fold enrichment (6-mer frequency, TF over GST control) with ELF3; 1.29 fold enrichment (6-mer frequency, TF over GST control) with CRX. In the test with ETV1, the binding signal was 1.1 fold enrichment (6-mer frequency, TF over GST control).
